These results are taken from PubChem BioAssay (Tox21).

Molecules are shown by their SMILES. Records with an inconclusive call do not appear. Values without a mark were called inactive. Activity calls are given as the source filed them. The call rests on the fitted dose curve.
On the % scale 0 is the no-effect control and ±100 the full control effect; potency means the concentration at half of the fitted maximal effect.

The target in the experiment is Muscarinic acetylcholine receptor M1 (Homo sapiens) (UniProt P11229). Put plainly: Cholinergic receptor muscarinic 1 (CHRM1) small molecule antagonists, cell-based qHTS assay (AID 1963588). Further: nearly all actives have a fitted effect of over 40% in size. As to conditions: CHRM1-CHO antagonist mode, calcium flux fluorescence; series mostly up to 61.5 µM; activity, negative = inhibition: at the top concentration. From the text: National Center for Advancing Translational Sciences [NCATS]
Muscarinic acetylcholine receptor M1 (Homo sapiens), sequence (P11229 whole entry, looked up): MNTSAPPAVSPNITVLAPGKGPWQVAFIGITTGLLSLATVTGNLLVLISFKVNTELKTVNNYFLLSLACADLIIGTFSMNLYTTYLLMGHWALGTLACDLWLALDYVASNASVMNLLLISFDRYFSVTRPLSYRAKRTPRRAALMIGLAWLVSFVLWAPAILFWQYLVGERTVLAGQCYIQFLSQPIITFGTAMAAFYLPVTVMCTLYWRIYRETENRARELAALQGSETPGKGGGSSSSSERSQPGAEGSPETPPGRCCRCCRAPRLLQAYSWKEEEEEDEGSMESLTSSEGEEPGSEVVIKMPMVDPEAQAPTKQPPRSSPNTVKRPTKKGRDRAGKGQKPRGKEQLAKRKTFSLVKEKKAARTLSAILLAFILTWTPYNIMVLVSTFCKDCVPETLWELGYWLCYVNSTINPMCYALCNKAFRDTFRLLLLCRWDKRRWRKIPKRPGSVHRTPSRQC
Division of Preclinical Innovation [DPI]
U.S. Environmental Protection Agency [EPA]
National Institutes of Environmental Health Sciences [NIEHS]
National Toxicology Program [NTP]
U.S. Food and Drug Administration [FDA]
The CHRM1 is a muscarinic receptor. This receptor plays a crucial role in learning and memory processes and has long been identified as a promising therapeutic target for the improvement of cognitive decline in Alzheimer's disease (AD). The CHRM1-CHO cell line stably expressing human muscarinic acetylcholine receptor M1 (CHRM1) can be used for screening agonists and antagonists of interactions between CHRM1 and its ligands. The CHRM1-CHO Calcium Flux Assay is a homogeneous fluorescence-based assay for detecting the intracellular calcium level using FDSS kinetic plate reader system.
Tox21 Assay Protocol Summary:
CHRM1-CHO cells were dispensed at 1000 cells/3uL/well in 1536-well black-clear bottom plates using a Multidrop Dispenser. After the assay plates were incubated at a 37 C/5% CO2 incubator for 18 h, 3 uL of Dye Loading Buffer was transferred to the assay plate by a Flying Reagent Dispenser. The assay plates were incubated at 37 C for 1h. For antagonist mode, 23 nL of compounds dissolved in DMSO, positive controls or DMSO only was transferred to the assay plate by a pin tool. After 5 min incubation at room temperature, 1.5 uL of acetylcholine at 50nM was added to each well. The fluorescence intensity in the plates was measured using FDSS 7000EX kinetic plate reader for 3 min at 1 sec intervals. Each test compound was measured at 15 concentrations in three independent runs.
(In qHTS, concentration-response curves come from the screen itself.)
`CO[C@]1(NC(=O)CSC(F)F)C(=O)N2C(C(=O)O)=C(CSc3nnnn3CCO)CO[C@H]21`: the “activity, negative = inhibition” value is 3% [at 28.3 µM].

As for `CO/N=C1\CN(c2nc3c(cc2F)c(=O)c(C(=O)O)cn3C2CC2)CC1CN` (stereo not given), the “activity, negative = inhibition” value is -0.198% [at 28.3 µM].

On to `COc1cc2nc(N(C)CCCNC(=O)C3CCCO3)nc(N)c2cc1OC` (stereo not given), for which the “activity, negative = inhibition” value is -15.7% [at 28.3 µM].

Consider `CCCN(CCc1cccs1)[C@H]1CCc2c(O)cccc2C1`, for which the Potency is 10300 nM (active).

Take `CC(=O)c1ccc2c(c1)Cc1ccccc1-2`: the “activity, negative = inhibition” value is -4.04%.

On to `C/C=C/C(=O)C1=C(C)CCCC1(C)C`, for which the “activity, negative = inhibition” value is 0.0149%.

For `COc1ccc2cc(S(=O)(=O)N[C@H](CC(=O)N[C@H](Cc3ccc(CN4[C@H](C)CCC[C@@H]4C)cc3)C(=O)N(C)C(C)C)c3ccc4c(c3)OCO4)ccc2c1`, the Potency is 794 nM (active).

Consider `CSc1c(Cl)c(Cl)c(Cl)c(Cl)c1Cl`, for which the “activity, negative = inhibition” value is 8.98%.

Consider `CO/N=C(/C(=O)N[C@@H]1C(=O)N2C(C(=O)O)=C(Cn3nnc(C)n3)CS[C@H]12)c1csc(N)n1`, for which the “activity, negative = inhibition” value was 0.13% [at 28.3 µM].

`CCOc1ccc(NS(=O)(=O)c2ccc(N)cc2)nn1`: the “activity, negative = inhibition” value was 9.58% [at 28.3 µM].

As to `COC(=O)c1nc(Cl)c(Cl)nc1N`, the “activity, negative = inhibition” value is 0.337% [at 28.3 µM].

As for `O=C(O)CN(CCN(CC(=O)O)CC(=O)O)CC(=O)O`, the activity, negative = inhibition was 37.7% [at 2.17 µM].

On to `O=C(Cl)c1cc(Cl)cc(Cl)c1`, for which the “activity, negative = inhibition” value is 9.24%.

For `CCN(Cc1ccccc1)c1ccccc1`, the “activity, negative = inhibition” value was 8.66%.

`NC(CSCC(=O)O)C(=O)O` (stereo not given): the “activity, negative = inhibition” value is -11.4% [at 28.3 µM].

As for `COC(=O)[C@@H](N)Cc1ccc(O)c(O)c1`, the “activity, negative = inhibition” value is -25.3% [at 28.3 µM].

In the case of `CCCCCCCC/C=C\CCCCCCCC(=O)OC(CO)CO`, the “activity, negative = inhibition” value is 9.9%.

As for `CCCCCCCCCOC(=O)CCCCC(=O)OCCCCCCC`, the “activity, negative = inhibition” value is 234%.

On to `CCCCCCCCCCCCCOS(=O)(=O)O`, for which the “activity, negative = inhibition” value is -26.4%.

For the compound `CC[N+](CC)(CC(=O)Nc1c(C)cccc1C)Cc1ccccc1` (tested in a mixture with another compound), the “activity, negative = inhibition” value was -8.16% [at 28.3 µM].

Take `CCc1c(C)cc(N)c(CC)c1N`: the “activity, negative = inhibition” value is 9.59%.

For the compound `CCCCC/C=C\C=C\C(=O)OCC`, the “activity, negative = inhibition” value was -5.72%.

Consider `CC(C)COC(=O)CC(C(=O)OCC(C)C)S(=O)(=O)O` (stereo not given), for which the “activity, negative = inhibition” value was -9.67%.

In the case of `C=CC(=O)[O-].C=CC(=O)[O-].[Zn+2]`, the “activity, negative = inhibition” value is 18.1%.

Consider `COP(=O)(OC)OC(c1ccc(Cl)cc1)P(=O)(OC)OC` (stereo not given), for which the “activity, negative = inhibition” value was 21.1% [at 28.3 µM].

In the case of `CCOC(=O)C1=C[C@]2(CC)CCCN3CCc4c(n1c1ccccc41)[C@@H]32`, the “activity, negative = inhibition” value was 0.389% [at 28.3 µM].

Regarding `CC(C)=CC(C)(C)C`, the “activity, negative = inhibition” value is 4.96%.

As to `C=CC(=O)OCCCCCCOC(=O)C=C`, the Potency result is “inactive”.

Consider `CCCCCC[C@@H](O)C/C=C\CCCCCCCC(=O)O`, for which the “activity, negative = inhibition” value is 10.2%.

Turning to `CC(C)c1ccccc1C(C)C`, the “activity, negative = inhibition” value is -10.1%.

With `CCN(Cc1cccc(S(=O)(=O)O)c1)c1ccc(C(=C2C=CC(=[N+](CC)Cc3cccc(S(=O)(=O)O)c3)C=C2)c2ccccc2S(=O)(=O)[O-])cc1`, the “activity, negative = inhibition” value was 4.05% [at 28.3 µM].

Consider `NCCCN(CCO)CCO`, for which the “activity, negative = inhibition” value was 1.71%.

As for `CCCCC[Si](OCC)(OCC)OCC`, the “activity, negative = inhibition” value is 12.5%.

For `Cc1nc2ccc(CN(C)c3ccc(C(=O)N[C@@H](CCC(=O)O)C(=O)O)s3)cc2c(=O)[nH]1`, the “activity, negative = inhibition” value was 10.2% [at 28.3 µM].

In the case of `CC(C)(c1ccccc1)c1ccccc1`, the Potency is 1100 nM (active).

For `NC(=O)CCCCC1CCSS1` (stereo not given), the “activity, negative = inhibition” value was 16.9% [at 28.3 µM].

`CCN(CCC#N)c1ccc(N=Nc2c(Cl)cc([N+](=O)[O-])cc2Cl)cc1`: the “activity, negative = inhibition” value is 5.15%.

Consider `CC(S)C(C)S` (stereo not given), for which the “activity, negative = inhibition” value was 6.03%.

Turning to `CCN(CC)c1ccc2c(-c3ccccc3C(=O)O)c3ccc(=[N+](CC)CC)cc-3oc2c1`, the “activity, negative = inhibition” value was 30.5%.

With `CCCCC(CC)COP(=O)(O)O` (stereo not given), the “activity, negative = inhibition” value is -12.7%.
